Reference: ChEMBL document CHEMBL3988442, “University of Dundee, Small-Polar-MMV Screening Library” (2021)

Experiments:
[1] = molecular target: T1, Aspartate--tRNA(Asp/Asn) ligase (Mycobacterium tuberculosis (strain ATCC 25618 / H37Rv)) (UniProt P9WFW3); assay: Assay for Asp RNA synthetase-1 from Mycobacterium tuberculosis; assay type: functional; parameters: scale not given: direction of the effect not stated beside the values; details: 30 µM; further: in the data most compounds retested in dose-response had high values
T1 sequence (whole entry): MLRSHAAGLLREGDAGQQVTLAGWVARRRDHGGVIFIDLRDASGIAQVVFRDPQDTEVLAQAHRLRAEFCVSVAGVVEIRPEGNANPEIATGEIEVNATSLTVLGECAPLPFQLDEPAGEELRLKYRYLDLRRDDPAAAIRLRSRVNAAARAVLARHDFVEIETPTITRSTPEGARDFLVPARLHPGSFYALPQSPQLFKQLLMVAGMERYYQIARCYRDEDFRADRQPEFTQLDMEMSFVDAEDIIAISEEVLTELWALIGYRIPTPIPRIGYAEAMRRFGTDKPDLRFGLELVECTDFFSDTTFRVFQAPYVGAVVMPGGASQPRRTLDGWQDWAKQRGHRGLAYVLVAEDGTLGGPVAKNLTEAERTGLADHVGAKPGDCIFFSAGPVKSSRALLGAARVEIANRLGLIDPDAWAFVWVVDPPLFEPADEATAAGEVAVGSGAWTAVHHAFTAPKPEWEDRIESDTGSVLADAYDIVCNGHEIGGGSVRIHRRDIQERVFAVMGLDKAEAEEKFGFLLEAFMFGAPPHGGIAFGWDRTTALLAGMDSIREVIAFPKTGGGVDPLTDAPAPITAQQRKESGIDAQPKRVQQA

[2] = molecular target: Shiga toxin 2 (Escherichia coli O157:H7) (UniProt P09385+P09386); assay: E. coli 0.157:H7 Shiga Toxin SOP - stx2 screening assay; assay type: functional; parameters: scale not given: direction of the effect not stated beside the values; details: 30 µM

Structure (SMILES)	Percent Effect [1] [%]	Percent Effect [2] [%]
Cn1ccnc1CN1CCOCC(Cc2ccccn2)C1 (configuration not stated)	-1.22	17.1
Cc1cc(CNC(=O)NC(C)c2ccc(N3CCOCC3)cc2)no1 (configuration not stated)	5.56	-23.6
CC(O)CN1CCN(C(=O)c2ccc3c(c2)COC3)CC1 (configuration not stated)	-4.85	-19.4
Cn1nc(C(=O)NCc2ccccn2)c2c1CCS(=O)(=O)C2	-0.726	-22.4
CCc1ncc2c(n1)CN(Cc1nc(-c3ccccn3)no1)CC2	0.141	-30.2
Cc1nc(-c2ccccc2)sc1C(=O)NCCNc1ncccn1	-2.89	28.3
CC(=O)c1cc(CC(=O)NCc2c(F)cccc2F)cs1	-0.993	4.94
CCc1ccc(CN2C[C@@H]3OCCN(c4ccnc(N(C)C)n4)[C@@H]3C2)o1	-6.22	-25.6
Cc1ccoc1C(=O)N1C[C@@H]2[C@@H](C1)OCC(=O)N2Cc1cccnc1	2	-12.8
O=C(NCCC1CCCO1)c1ccccc1N1CCOCC1 (configuration not stated)	-8.37	-3.88
O=C(C1=CCCC1)N1CCC[C@]2(C[C@@H](OCc3ccncc3)CO2)C1	5.27	-14.6
COc1cccc(-n2nnc(C(=O)N3CCCC3)c2C)c1	-2.63	5.03
O=C(NCc1ccccc1)c1nnc2ccc(N3CCOCC3)cc2n1	-1.02	-21.5
CCNC(=O)c1ccc2c(c1)nc1n2CCN(Cc2ccco2)C1	3.83	-56
Cc1ccc(CN2CCc3ncnc(-c4cccnc4)c3CC2)o1	4.98	9.48
Cc1ccc(C(=O)N2CC[C@@H]3[C@H]2CCC(=O)N3c2ccccc2)o1	-6.1	-13
CCN(C1CCS(=O)(=O)C1)S(=O)(=O)c1cccc2cc(C)cnc12 (configuration not stated)	-1.66	30.4
Cn1nc2c(cc1=O)CN(CC(=O)Nc1ccc(Cl)cn1)CC2	48.3	-4.57
CC(C)c1nc(C2CCCN(Cc3nnc(C4CC4)o3)C2)no1 (configuration not stated)	-2.16	-7.91
CC(C)c1cc2c(O)nc(CSCC(=O)O)nc2s1	-0.29	-12.1
O=C1CCC2(CCCN(C(=O)c3cscn3)C2)CN1CCc1c[nH]cn1 (configuration not stated)	3.83	-12.3
O=C(NCC1COCc2c(-c3cccnc3)nnn2C1)c1cccs1 (configuration not stated)	9.59	-14.9
CCn1ccnc1CN1CCC(CCC(=O)Nc2ccccc2Cl)CC1	-0.673	-30.9

Structure (SMILES)	Percent Effect [1] [%]	Percent Effect [2] [%]
Fc1cccc(CN2CCO[C@H]3[C@@H](OCc4ccccn4)CC[C@@H]32)c1	0.564	-1.04
CCN(CC1CCOC1)C(=O)Nc1ccc(-n2cncn2)nc1 (configuration not stated)	-0.722	-25.9
COc1ccc(CN2CCc3ncnc(OC(C)C)c3CC2)cc1	8.01	-9.16
COc1ccc(NC(=O)NC(C)(C)c2noc(C)n2)cc1	-6.73	-8.05
Cc1ccc(-c2ncc(C(=O)NCCS(N)(=O)=O)s2)c(C)c1	1.7	18.5
Cc1noc(C)c1CN1CCc2nn(C(C)C)c(=O)cc2C1	7.84	-14
c1ccc(CCN2CCOC(Cn3cccn3)C2)nc1 (configuration not stated)	-0.259	0.927
CC(C)c1ncc2c(n1)CN(Cc1ccc(C(N)=O)cc1)CC2	-0.3	-42.6
O=C(c1cnn2c1OCCC2)N1CCN(C/C=C/c2ccccc2)CC1	3.28	-6.18
C=C(C)COCCNC(=O)C1CCCN1C(C)=O (configuration not stated)	-3.43	-6.8
NS(=O)(=O)Cc1ccc(CNC(=O)NCC2CCOC2)cc1 (configuration not stated)	-4.55	26.9
Cc1nc(C)n(CC2CCCN(Cc3cccc(C#N)c3)C2)n1 (configuration not stated)	3.85	25.5
CN1[C@H](Cn2cccn2)C[C@@H]2CN(C(=O)Cc3cccs3)CC[C@@H]21	3.12	-12.8
Cc1noc(C)c1CCC(=O)N1CCCN(Cc2cscn2)CC1	-0.789	27.4
O=C(NCc1ccco1)[C@H]1C[C@@H]2CCN(c3ccncn3)C[C@@H]2O1	-4.16	-6.97
COCCNc1nc2c(c(NCc3ccncc3)n1)CCNCC2	2.58	-12.3
Cc1cnn(CC2CCCN2Cc2cc(=O)n3cccc(C)c3n2)c1 (configuration not stated)	3.68	8
CC(C)n1ccnc1CN1CCCN(C(=O)CC2C=CCC2)CC1 (configuration not stated)	1.91	-0.917
CC(=O)N1CCC(Oc2ccc(Cl)cn2)CC1	-6.73	-4.66
CN(C)C(=O)CN1C[C@@H]2CC[C@H](C1)N(Cc1cccc(Cl)c1Cl)C2	0.661	1.27
COc1ccnc(N2CCN(C(=O)c3csc(C4CC4)n3)CC2)n1	-0.494	-2.7
c1ccc(-c2ccc(C3CNCCO3)nc2)cc1 (configuration not stated)	7.81	-59.5
CN(Cc1nnc2n1CCC2)C(=O)NCCc1ccc2c(c1)OCO2	10.3	19.1
